Screening results from PubChem BioAssay.
Compounds with a hit are over-represented: about 2.2% of the library has one in this group of screens.
HEK293 tox: qHTS of GLP-1 Receptor Inverse Agonists: Cytotox Screen; Potency, µM (series often up to 38.3 µM), inactives show at the top dose activity change, negative = inhibition, most hits filed as inhibitors; HEK293 cAMP-luciferase reporter cells, luminescence, 24 h; actives 0.13% (n = 410,000);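 note: loss of luciferase light is scored as toxicity; potency is the fitted concentration of half-maximal effect; % is set by controls: 0 for no effect and ±100 for the full control effect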
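1536-well qHTS counterscreen of the MLSMR; 200 cells/uL, 12 h pre-incubation, 23 nL cpd, 24 h at 37 deg C 5% CO2, luciferase detection reagent, 12 min RT, luminescence. Inhibition = undesired.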
uPA surface inh: qHTS for Inhibitors of Cell Surface uPA Generation. cell surface uPA generation assay, qHTS. Potency, µM (top dose mostly 38.3 µM), without a hit: at the top dose activity change, negative = inhibition, usual class: inhibitors. actives 0.31% (n = 330,000); active = well fitted inhibition curve with a large enough effect; inconclusive = small, poorly fitted or top-dose-only effect; inactive = no such curve, though single readings can be large or run the other way; tested in mouse RAW 264.7 cells; note: potency is the fitted concentration of half-maximal effect; % is set by controls: 0 for no effect and ±100 for the full control effect; nearly all actives have a fitted effect of over 55% in size
GLP-1R inv ag: qHTS of GLP-1 Receptor Inverse Agonists (Inhibition Mode); HEK293 GLP-1R CRE-luciferase, luminescence, 24 h; GLP-1R form is constitutively active; Potency, µM (doses to about 38.3 µM), without a hit: at the top dose activity change, negative = inhibition, usual class: inhibitors; actives 1.6% (n = 410,000); AID 624417, 2012; note: potency is the fitted concentration of half-maximal effect; % is set by controls: 0 for no effect and ±100 for the full control effect; nearly all actives have a fitted effect of over 55% in size
Target sequence (P43220 whole entry, looked up): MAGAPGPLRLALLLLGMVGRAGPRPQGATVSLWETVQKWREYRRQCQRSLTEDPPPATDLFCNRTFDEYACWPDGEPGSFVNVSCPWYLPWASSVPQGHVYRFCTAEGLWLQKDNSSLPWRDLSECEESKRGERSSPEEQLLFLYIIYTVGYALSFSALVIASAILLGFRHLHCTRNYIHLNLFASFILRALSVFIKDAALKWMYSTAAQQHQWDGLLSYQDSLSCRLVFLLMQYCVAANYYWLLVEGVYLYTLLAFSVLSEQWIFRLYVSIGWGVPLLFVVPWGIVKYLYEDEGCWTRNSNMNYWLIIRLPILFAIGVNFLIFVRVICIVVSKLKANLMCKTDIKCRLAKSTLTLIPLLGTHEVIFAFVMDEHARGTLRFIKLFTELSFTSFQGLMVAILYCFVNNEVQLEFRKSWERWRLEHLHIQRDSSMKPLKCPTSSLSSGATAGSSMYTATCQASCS
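Luminescence readout: a drop in cAMP-driven luciferase signal flags inverse agonism at a constitutively active GLP-1R stably expressed in HEK293. Compound exposure lasted 24 hr at 37 deg C, 5% CO2.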
MmCpn inh: Inhibitors of TCP-1 ring complex (TRiC) of Methanococcus maripaludis (MmCpn): qHTS; Potency, µM (titrated, usually from 76.9 µM), without a hit: at the top dose activity, negative = inhibition, hits mostly inhibitors; Chaperonin Mm-Cpn (Methanococcus maripaludis); actives 0.031% (n = 330,000); purified Mm-Cpn ATPase, ADP Transcreener TR-FRET; note: potency is the fitted concentration of half-maximal effect; % is set by controls: 0 for no effect and ±100 for the full control effect; nearly all actives have a fitted effect of over 80% in size
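Inhibition of chaperonin ATP hydrolysis is measured as reduced ADP production, detected by competitive TR-FRET in which signal falls with ADP. Final enzyme 25 nM and ATP 10 uM, reacted 30 min at 37°C.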
CCT chaperon mod: High-Throughput Screening for Modulators of Cytosolic Chaperonin Activity; purified chaperonin ATPase assay, HTRF ADP detection, 30 min; activity change, % (test concentration not listed), hits read low; actives 0.3% (n = 360,000); in the data active = activity change below about -30%; note: % is set by controls: 0 for no effect and ±100 for the full control effect
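Nucleotide hydrolysis assay: TRiC at 20–40 nM final (set by batch activity) with 10 uM ATP, 30 min at 37 °C, in presence of 76 uM compound. Detection by competitive ADP HTRF, 30 min ambient.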
GLP1R ag: qHTS of GLP-1 Receptor Agonists; HEK293 GLP-1R CRE-luciferase, luminescence, 4-6 h; cells express a hypersensitive GLP-1R form; actives 0.007% (n = 380,000); Potency, µM (top dose mostly 45.6 µM), for inactives: at the top dose activation, usual class: activators; AID 624172, 2012; Glucagon-like peptide 1 receptor (Homo sapiens), P43220; note: potency is the fitted concentration of half-maximal effect; % of control where 0% means no effect
An asterisk follows results filed as active; u = inconclusive; x = no result given; [ ] = another dose, or the depositor's remark. Unless noted, calls come from the whole dose curve; as a rule, active = well fitted curve in the direction sought with a large enough effect; inconclusive = small, poorly fitted or top-dose-only effect, or another doubt; inactive = no such curve, though single readings can be large; an effect the other way counts as inactive or inconclusive.

SMILES | HEK293 tox | uPA surface inh | GLP-1R inv ag | MmCpn inh | CCT chaperon mod | GLP1R ag
COc1cccc(NC(=O)CN(C)C(=O)c2ccc(Cl)c(S(=O)(=O)N3CCCCCC3)c2)c1 | -5% | -5% | 8.9µM* | -15% | -1 | 16%
CC(=O)[O][Al][O]C(C)=O | x | x | x | x | x | -6%
O=C(c1ccc([N+](=O)[O-])cc1)N1c2ncnn2C2(CCCCC2)[C@@H]2CCCC[C@@H]21 | 6% | x | 5% | x | x | x
O=C(N/N=C/c1ccco1)C1CC1c1ccccc1 (centres undefined) | 9% | -4% | 3% | 2% | -7 | 1%
CCN(C(=O)CN1C(=O)NC2(CCc3ccccc32)C1=O)C1CCS(=O)(=O)C1 (centres undefined) | 3% | -2% | 12% | -5% | -34* | 1%
CCN(CC)P(=O)(Nc1cccc(C(F)(F)F)c1)c1ccc(N(C)C)cc1NC(=O)c1ccco1 (centres undefined) | -8% | u | 2.5µM* | 1% | -1 | -5%
CCOc1ccc(CN2CCNC(=O)C2CC(=O)N(C)CC2CCOCC2)cc1 (centres undefined) | 1% | -2% | -3% | 0% | -3 | 0%
CCCc1cc(C(=O)Nc2cccc3ccccc23)n(C)n1 | -8% | -6% | u | 0% | -9 | 18%
FC(F)Oc1ccc(NC(=S)NCc2nc3ccccc3[nH]2)cc1 | 4% | -2% | 0% | 2% | -37* | 3%
Cc1ccc(S(=O)(=O)N2CCCC2C(=O)Nc2ccc(Br)cc2)cc1 (centres undefined) | -10% | x | u | x | x | x
O=C(CSCC(=O)N1CCCCC1)Nc1nc(-c2ccccc2)c(-c2ccccc2)s1 | -5% | -5% | 5.6µM* | -30% | -1 | -3%
CCC1CCCCN1CCNC(=O)C1CCN(S(=O)(=O)c2cccc3nsnc23)CC1 (centres undefined) | 3% | 5% | 2% | 0% | -74* | -1%
COc1ccccc1/C=C/C(=O)Oc1cccc2cccnc12 | u | -2% | 4.5µM* | -3% | 2 | 7%
CCc1ccc(NC(=O)c2c(Cl)nc(C)c(Cl)c2C)cc1 | -5% | 0% | 4µM* | 0% | -2 | 8%
COc1cc(NC(=O)c2ccccc2)c(OC)cc1NC(=O)CN1CCOCC1 | -15% | 7% | 25% | 2% | 1 | 7%
Cc1c(Cl)cccc1NC(=O)N1CCCN(c2nc(-c3ccccc3)ns2)CC1 | -5% | -2% | 5µM* | -2% | 0 | 6%
Cc1ccc2c(c1)CCCN2C(=O)c1cc(C)c(C)s1 | 12% | 2% | u | -8% | -33* | 7%
CC(C)OC(=O)OCOP(=O)(CO[C@H](C)Cn1cnc2c(N)ncnc21)OCOC(=O)OC(C)C | x | x | x | x | x | 10%
COC(=O)c1c(SC)nc2ccccc2c1OCc1ccc(C)cc1 | 6% | x | u | x | x | x
COc1ccc(Cc2nnc(NC(=O)CSc3ccccc3)s2)cc1 | -16% | 0% | -8% | 0% | -1 | 0%
O=C1NC[C@@H](Cc2cccc3ccccc23)N(CC2(c3ccccc3)CC2)C1=O | 3% | -3% | 11µM* | -1% | 2 | -3%
CCCCCCCCC[n+]1cccc2c3ccccc3ccc21 | u | -21% | 10µM* | 0% | 2 | -13%
CCN(CC(=O)Nc1ccccc1C(F)(F)F)C(=O)c1cc(-c2cccs2)nn1-c1ccccc1 | 7% | 7% | u | -15% | -2 | 0%
CCc1ccc(C(=O)NNc2cc(Cl)cc(Cl)c2)cc1 | -24% | -3% | 1µM* | 2% | 0 | -1%
Cc1cc(C[n+]2ccsc2N)c2ncccc2c1 | -26% | -14% | -23% | 40µM* | 2 | -5%
SMILES | HEK293 tox | uPA surface inh | GLP-1R inv ag | MmCpn inh | CCT chaperon mod | GLP1R ag
CCOc1ccc(-c2ccc(SC)nn2)cc1 | -2% | -17% | 2.2µM* | -1% | 2 | -2%
O=C(OCc1ccccc1)c1cccnc1 | x | x | x | x | x | 0%
NC(=O)Cn1c(O)c(N=NC(=O)CNC(=O)/C=C/c2ccccc2)c2ccccc21 | -3% | 10% | 10% | 1% | -73* | 3%
COc1ccc(CC(=O)Nc2ccc(-c3nc4ccccc4s3)c(C)c2)cc1OC | 12% | x | 7% | x | x | x
COc1ccc(CCNC(=O)c2cccc(S(=O)(=O)N3CCCCC3)c2)cc1 | -16% | 4% | u | 4% | -1 | 2%
Cc1cccc(OCCn2c(SCC(N)=O)nc3ccccc32)c1 | 2% | x | 6% | x | x | x
Cc1c(C(=O)Nc2ccc(C(=O)O)cc2)nnn1-c1ccccc1 | 2% | x | 1.8µM* | x | x | x
Cc1cc(Br)ccc1NC(=O)CNC(=O)CN1C(=O)NC2(CCCCCC2)C1=O | 0% | 0% | -17% | 2% | -8 | 0%
c1ccc(-c2nc3ccccc3n2C(c2ccccc2)c2nc3ccccc3[nH]2)cc1 (centres undefined) | -13% | x | -22% | x | x | x
Cc1c(C(=O)N2CCC(Cc3ccccc3)CC2)cccc1[N+](=O)[O-] | 1%[7.66 µM] | 7% | -14%[7.66 µM] | 2% | 2 | 4%
CCN1CCOC(=O)C1CC(=O)Nc1ccc(Br)cc1 (centres undefined) | 26% | x | 2% | x | x | x
O=C(CCSCc1cnn(-c2ccccc2)c1-n1cccc1)NCc1ccccc1F | -3% | x | u | x | x | x
COc1cccc(NC(=O)c2cc(CN3CCOCC3)on2)c1 | -2% | x | 3% | x | x | x
CC(C(=O)N1CCCC1)N1CCN(S(=O)(=O)c2ccc(OC(F)(F)F)cc2)CC1 (centres undefined) | 0% | 3% | -14% | -2% | -1 | 0%
CCOC(=O)N/N=C/c1ccccc1OCc1ccc(Cl)cc1 | -4% | -8% | -25% | 0% | 1 | 6%
